MARV entry inh = qHTS for inhibitors of binding or entry into cells for Marburg Virus; Marburg virus pseudotyped entry inhibition, cell reporter; Potency, µM (top dose mostly 37.8 µM), for inactives: at the top dose activity change, negative = inhibition, most hits filed as inhibitors; 300,000 compounds, 1.8% hits; AID 540276, 2011; calls by dose curve; tested in HEK293 cells; further: potency means the concentration at half of the fitted maximal effect
Vaccinia mCherry = qHTS for Stage-Specific Inhibitors of Vaccinia Orthopoxvirus: mCherry Reporter Primary qHTS | Potency, µM (highest dose often 36.5 µM), for the others: top-dose activity change, negative = inhibition, hits mostly inhibitors | Vaccinia virus mCherry reporter infection, fluorescence | AID 720579, 2013 | 310,000 compounds, 0.63% hits; calls by dose curve; tested in A549 cells; further: potency means the concentration at half of the fitted maximal effect; nearly all actives have a fitted effect of over 35% in size
VACV Venus inh = qHTS for Stage-Specific Inhibitors of Vaccinia Orthopoxvirus: Venus Reporter Primary qHTS; Potency, µM (series often up to 36.5 µM), for inactives: at the highest dose activity change, negative = inhibition, usual class: inhibitors; Vaccinia virus Venus reporter expression, fluorescence; 330,000 compounds, 0.46% hits; AID 720580, 2013; calls by dose curve; tested in A549 cells; further: potency means the concentration at half of the fitted maximal effect; nearly all actives have a fitted effect of over 30% in size
HCV inh = qHTS Assay for Inhibitors of Hepatitis C Virus (HCV); Huh7.5.1 HCVcc-Cre infection, luciferase reporter, 44 h; Potency, µM (doses to about 41.8 µM), without a hit: top-dose activity change, negative = inhibition, actives largely listed as inhibitors; 340,000 compounds, 3.4% hits; AID 651820, 2012; active means well fitted inhibition curve with a large enough effect; inconclusive means small, poorly fitted or top-dose-only effect, or another doubt; inactive means no such curve, though single readings can be large or run the other way; further: potency means the concentration at half of the fitted maximal effect
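Reporter virus HCVcc-Cre (~0.5 moi) infects cells exposed to compound; seeding density 1,000 cells/well with 4 h settling beforehand. Luminescence, 15 sec read, taken 44 h post-infection following a 15 min RT substrate incubation.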
Lassa entry inh = qHTS for Inhibitors of binding or entry into cells for Lassa Virus; Lassa virus pseudotype entry inhibition, cell reporter; Potency, µM (top dose mostly 37.9 µM), inactives show at the top dose activity change, negative = inhibition, actives largely listed as inhibitors; 300,000 compounds, 1.2% hits; calls by dose curve; tested in HEK293 cells; further: potency means the concentration at half of the fitted maximal effect; nearly all actives have a fitted effect of over 50% in size
HCMV antiviral = qHTS Assay for inhibitors of the human cytomegalovirus (HCMV) | HFF cells, HCMV-luciferase reporter, 72 h; active compounds read low | activity change, negative = inhibition, % at 57.5 µM | 410,000 compounds, 4.5% hits | AID 1259415, 2018; in the data active means activity change below about -60%; inconclusive means no clear call, values can overlap the other calls; inactive means above about -39%
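Inhibition of viral replication was scored as loss of reporter luminescence in HFFs infected with HCMV-luciferase (MOI 1 PFU/cell) for 72 h; compounds tested at 2 doses, normalized to buffer and Salinomycin controls.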
Active calls of the source: *; i = inactive; ? = inconclusive; . = no result shown; [ ] = another dose, or the depositor's remark. Sampled rows, rich in hits. Any-hit rate of the full collection: about 7.8%. On the % scale 0 is the no-effect control and ±100 the full control effect.

SMILES	MARV entry inh	Vaccinia mCherry	VACV Venus inh	HCV inh	Lassa entry inh	HCMV antiviral
Cc1cc(N(CCO)Cc2ccccc2)n2nc(-c3ccc(C(C)(C)C)cc3)nc2n1	-13.8%[46.1 µM]	-11.6%	-5.4%	.	-20.2%[46.1 µM]	-12.0
O=C(COC(=O)c1ccco1)NCc1ccccc1Cl	18.7%[46.1 µM]	-26.8%	-8.4%	0.1%	13.6%[46.1 µM]	18.7
CC(C)Oc1ccc(C(=O)Nc2nc3ccccc3[nH]2)cc1	?	52.3%	-5.3%	?	1.12µM*	-60.3*
Cc1cc(NC(=O)c2cc(-c3ccncc3)nc3ccccc23)ccc1Br	?	?	-18.7%	8.91µM*	?	-13.9
Clc1ccc(C(Cn2ccnc2)OCc2csc3c(Cl)cccc23)c(Cl)c1 (centres undefined)	.	-13.2%	-26.1%	12.6µM*	.	9.7
CN(C(=O)CNC(=O)OCc1ccccc1)c1ccc(Br)cc1C(=O)c1ccccc1Cl	5.8µM*	?	?	?	?	?
CCN(CC)C(=O)c1cccc(-c2csc(C(C)(O)c3cccc(OC)c3)n2)c1 (centres undefined)	.	i	-10.2%	.	.	-77.7*
Cc1ccc(C)c(-c2cc(C(=O)Nc3cccnc3)c3ccccc3n2)c1	11.2µM*	i	-2.1%	.	-6.2%	-6.6
COC(=O)[C@]12CCCCC=C1N(Cc1cccc3ccccc13)C(=O)[C@H](CC(=O)NCc1ccc(OC)c(OC)c1)C2	.	?	-25.9%	.	.	-86.4*
Cc1ccc(Cl)cc1N1CCN(C(=O)c2cc3ccc4cccnc4c3[nH]2)CC1	.	-5.6%	-3.0%	.	?	-70.0*
O=C(NNc1c2ccccc2nc2ccccc12)c1ccccc1Cl	.	.	.	4.47µM*	.	-25.3
Cn1nc(C(F)(F)F)c2cc(C(=O)Nc3ccc(C(F)(F)F)cc3)sc21	?	i	-16.0%	?	?	-106.3*
Cn1nc(C(F)(F)F)c2cc(C(=O)Nc3ccc(F)c(Cl)c3)sc21	?	-15.2%	-7.6%	?	?	-75.3*
CC1CCCN(C(=O)c2cc3ccc4cccnc4c3[nH]2)C1 (centres undefined)	.	-0.3%	-14.8%	.	-14.2%[46.1 µM]	-81.0*
C[C@H]1[C@@H](NS(=O)(=O)c2ccc(F)cc2)CC[C@@]23CCCN2C(=O)CCC[C@@H]13	.	.	.	.	.	15.9
CCN(CCn1cccn1)C(=O)CC1C(=O)NCCN1Cc1ccc(F)c(F)c1 (centres undefined)	0.1%	-4.6%	0.5%	5.8%	16.5%	-14.5
Cc1n[nH]c(C)c1CCCCOc1ccccc1	-21.1%[46.1 µM]	-14.2%	-3.5%	-30.0%	9.9%	-82.4*
CCCC[C@]12Cc3cc(OC)c(OC)cc3[C@H](O1)c1c(cc(-c3ccccc3)oc1=O)O2	-24.8%[14.2 µM]	.	.	.	.	.
CCOc1ccc(CC(=O)NCCc2csc(-c3ccc(C(F)(F)F)cc3)n2)cc1	.	-17.4%	-1.8%	.	9.8%[46.1 µM]	-10.0
Cc1cccc(NC(=O)CCc2ccc(N3C(N)=NC(N)=NC3(C)C)cc2)c1	.	5.62µM*	?	.	.	-98.7*
O=C1COc2ccc(C(=O)/C=C/c3ccccc3)cc2N1	6.5%	i	-16.4%	-0.2%	?	-83.8*
CCOC(=O)N1CCN(C(=O)c2ccc(Cn3c(=S)[nH]c4ccc(Br)cc4c3=O)cc2)CC1	?	i	-21.4%	?	3.98µM*	-94.9*
CCCN1CCN(CCCNC(=O)c2cc3c(=O)[nH]c4ccc(C)cc4c3s2)CC1	?	?	-28.7%	?	-19.0%	-101.0*
Cc1ccc2cccc(S(=O)(=O)N3CCCc4ccccc43)c2n1	.	.	.	?	.	-65.0*
CCOc1ccc(CN2CCOc3ccc(C(O)c4cccnc4)cc3C2)cc1 (centres undefined)	.	-19.1%	-13.4%	.	.	.
SMILES	MARV entry inh	Vaccinia mCherry	VACV Venus inh	HCV inh	Lassa entry inh	HCMV antiviral
CCCCNc1nc(Nc2ccc(C)c(Cl)c2)c2cnn(C)c2n1	.	.	.	12.6µM*	.	1.1
Cc1cccc(NC(=O)CCc2ccccc2)c1	16.7%	-1.2%	0.6%	?	29.8%	-0.9
O=C(Nc1nc2ccccc2[nH]1)c1ccc(OC(F)F)cc1	?	-17.0%	-23.0%	?	?	32.6
COc1ccc(-n2nnnc2C(c2cccc(OC)c2OC)N2CCC(n3c(=O)[nH]c4ccccc43)CC2)cc1 (centres undefined)	.	3.2%	-12.6%	.	.	-35.5
Cc1oc2ncn(CC(C)C)c(=O)c2c1C(=O)NCCCN(Cc1ccccc1)C(C)C	.	-16.1%	-7.8%	.	19.4%[46.1 µM]	4.3
Cc1ccc(CN2C[C@H](Sc3ccccn3)C[C@H]2C(=O)Nc2ccc3sc(C)nc3c2)cc1	.	-8.2%	-1.7%	.	.	.
CC(C)OCCCn1c(SCC(N)=O)nc2c(sc3ccccc32)c1=O	.	0.3%	-7.8%	.	?	-35.7
C=C(C[C@@]1(C(=O)OC)C=C[C@@H](C)[C@H](c2ccccc2Br)N1C(=O)C(F)(F)F)c1ccccc1	-13.5%[14.2 µM]	.	.	.	.	.
O=C(/C=C/c1ccccc1)c1ccc2c(c1)OCCCCO2	?	?	?	-1.7%	?	102.6
O=C1CCCc2cc(S(=O)(=O)N3CCCC(C(=O)NCc4ccccc4Cl)C3)ccc2N1 (centres undefined)	.	-12.6%	-6.8%	.	?	-16.8
O=C(COC(=O)c1ccccc1O)NCc1ccccc1Cl	.	.	.	?	.	-64.7*
COc1ccc(-n2nc(C(=O)N(C)c3cc(Cl)ccc3OC)c3c4ccccc4n(C)c3c2=O)cc1	-9.7%[46.1 µM]	-1.2%	8.0%	.	7.9%[46.1 µM]	-2.6
COc1ccc(NC(=O)CN2c3cccc4cccc(c34)S2(=O)=O)c(OC)c1	-14.0%	-1.3%	-1.3%	?	-14.8%	6.3
O=C(Cc1c(Cl)cccc1Cl)OCC(=O)N1CCc2ccccc2C1	30.0%	i	-10.0%	34.8%	25.5%	-101.3*
OCCC1CN(Cc2cnc(-c3ccc(Cl)cc3)nc2)CCN1C1CCCCC1 (centres undefined)	.	.	.	12.6µM*	.	?
OC(Cn1ccnc1)c1ccc(Cl)cc1Cl (centres undefined)	16.9%	-14.1%[1.46 µM]	-15.6%	8.5%	13.9%	-2.1
COc1ccc(OC)c(S(=O)(=O)n2ccnc2C)c1	3.2%	i	-17.3%	7.3%	?	6.4
CCOC(=O)c1[nH]c(C)c(C(=O)c2cc(F)ccc2F)c1C	?	.	.	?	-16.1%	-85.7*
CCCN(CCC)c1ccc(/C=C/c2ccnc3ccccc23)cc1	.	-12.9%	45.1%	.	.	.
Nc1ccccc1SC(CC(=O)c1ccccc1)c1ccccc1 (centres undefined)	.	-8.8%	-0.8%	.	.	.
CC(=O)c1cc2c(cc1O)OC(C)(C)C=C2	.	-14.7%	-7.4%	.	.	.
CCC1(C)NC(=O)N(/N=C/c2cc(OC)c(O)c(OC)c2)C1=O (centres undefined)	7.6%	-8.6%	-6.3%	24.1%	-14.9%	26.5
O=C1CCC[C@H]2[C@@H](Cc3ccccc3)[C@@H](NS(=O)(=O)c3ccc(Cl)cc3)CC[C@]23CCCN13	.	.	.	.	.	-92.0*
